For 67 compounds, Potency results are on record in PubChem BioAssay AID540276 (National Center for Advancing Translational Sciences (NCATS), 2011).

Values joined by “and” are separate entries in the source; they are usually repeats but may differ in a detail not shown here. Identical values can stand only once. Screen size: about 300,000 compounds; about 5,400 (1.8%) were called active. Entries that show only a call come without a potency. About 28% were inconclusive and are not listed. Calls follow the shape of the full dose curve; tested in HEK293 cells. Many of the other results were omitted from the sample, so actives are more common in it than they were. The source holds several records for some structures; these can differ, active in one and inactive in another.
Potency is read from the fitted curve at half-maximal effect.

This experiment can be described thus: qHTS for inhibitors of binding or entry into cells for Marburg Virus. Conditions: Marburg virus pseudotyped entry inhibition, cell reporter; series mostly up to 37.8 µM.
Regarding `CC(C)OC(=O)c1ccc(NCc2cc(O)ccc2O)cc1Cl`, the Potency is 2.24 µM (active). In the case of `CNN/C(N=Cc1ccc([N+](=O)[O-])s1)=N\S(=O)(=O)c1cc(C)c(Cl)cc1SCc1ccccc1` it was “inactive”; in that of `CC(C)(C)NCC(O)COc1cccc2[nH]c(=O)[nH]c12` (configuration not stated), “inactive”.

Turning to `NC(=S)NN=C1CCCC(C(F)(F)F)C1` (configuration not stated), the Potency result was “inactive”. In the case of `CC(=O)c1c(C)[nH]c(C(=O)OCC(=O)Nc2cc(S(=O)(=O)N3CCCCC3)ccc2C)c1C`, the Potency is 9.2 µM (active). Turning to `Cc1[nH]c(C)c(S(=O)(=O)N2CCC(C)CC2)c1C(=O)N1CCCC1`, the Potency result was “inactive”. In the case of `Cc1c(NC(=O)CN(C)CC(=O)Nc2ccc(F)c(F)c2F)c(=O)n(-c2ccccc2)n1C` it was “inactive”. In the case of `OCc1ccc(-c2ccccc2)c(-c2ccccc2)c1` it was “inactive”; in that of `Cc1cccc(C(=O)OC(C)C(=O)NC2CCCc3ccccc32)c1O` (configuration not stated), “inactive”; in that of `CC(C)(C)NC(=O)NC(=O)COC(=O)Cc1ccc(Cl)cc1Cl`, “inactive”.

As for `Cc1ccc(C)c(NC(=O)C(c2ccccc2)N2CCN(CC(=O)NC3CC3)CC2)c1` (configuration not stated), the Potency entry is “inactive”.

For the compound `Cn1c2ccccc2c2c(C(=O)N3CCN(c4ccc(F)cc4)CC3)cn(C3CCCC3)c(=O)c21`, the Potency result was “inactive and 17.8 µM (active)”. On to `O=C(COc1cccnc1[N+](=O)[O-])Nc1ccc(Cl)cc1F`, for which the Potency entry was “inactive”. Regarding `Cc1ccc(NC(=O)COc2coc(CN3CCc4ccccc4C3)cc2=O)cc1Cl`, the Potency entry is “inactive”. Regarding `CC1CCN(C(=O)COC(=O)CCC(=O)c2cccs2)CC1`, the Potency entry is “inactive”. As to `COc1ccccc1OCCNCC(O)COc1cccc2[nH]c3ccccc3c12` (configuration not stated), the Potency was 11.6 µM (active). For the compound `OC(COCCC12CC3CC(CC(C3)C1)C2)CN1CCCCC1` (configuration not stated), the Potency was 2.91 µM (active). With `COc1ccc(Nc2cc(C)nc(-n3nc(C)cc3C)n2)cc1`, the Potency was 1.3 µM (active).

As for `CCOc1ccc(CCNC(=O)CSc2cc(=O)n(C)c3ccc(Cl)cc23)cc1OCC`, the Potency entry was “inactive”. `CC(C)Cn1c(SCC(=O)Nc2ccc(Cl)cc2F)nc(O)cc1=O`: the Potency entry is “inactive”. Turning to `CN(C)c1ccc(CNC23CN4CN(CN(C4)C2)C3)cc1`, the Potency result was “inactive”. `COc1ccc2c(c1)c(=Cc1ccc(N(C)C)cc1)c1cc(-c3ccccc3)[n+](C)n12`: the Potency is 4.47 µM (active). As for `CC(C(=O)c1ccc(-c2ccccc2)cc1)[n+]1cccc(Br)c1` (configuration not stated), the entry is “inactive”; as for `COCCNCCOCCOc1cccc(OC)c1`, “inactive”. On to `COc1ccc(/C=N/Nc2nc(-c3ccc(C)cc3)c(C#N)c(=O)[nH]2)cc1`, for which the Potency result was “inactive”. Consider `COCC(C)NCc1cc(Br)ccc1OC` (configuration not stated), for which the Potency entry was “inactive”. As for `CCOc1ccc2ccccc2c1/C=N/NC(=O)c1c(C)cc(C)[nH]c1=O`, the entry is “inactive”. Regarding `CCOc1cc(CNn2c(C)nnc2SCC(=O)NC(C)(C)C)ccc1OCC(=O)NC(C)(C)C`, the Potency entry is “inactive”. Take `COc1c(O)ccc2c1-c1c3c(cc4c1C(C2)N(C)CC4)OCO3` (configuration not stated): the Potency result is “inactive”. For the compound `O=C(CSc1nc2ccccc2c(=O)n1CCCO)N1CCc2ccccc21`, the Potency entry is “inactive”. In the case of `CC1CCCCC12NC(=O)N(CC(=O)OCc1c(F)cccc1Cl)C2=O` (configuration not stated) it was “inactive”; in that of `COc1ccc2[nH]c3c(c2c1)CCN(C(=O)CCC1CCCC1)C3c1ccc(F)cc1` (configuration not stated), 0.631 µM (active).

For `COc1ccccc1CNC(=O)c1ccc(SC)cc1OC`, the Potency entry is “inactive”. For the compound `CCOc1ccc(C(O)Cn2c(=N)n(CCN3CCCCC3)c3ccccc32)cc1` (configuration not stated), the Potency was 18.3 µM (active). As to `CN(Cc1ccccc1Cl)C(=O)C1CCC(=O)N(CCc2cccc(F)c2)C1` (configuration not stated), the Potency result was “inactive”. As for `COc1ccc(CCNC(=O)CSc2nc3[nH]ncc3c(=O)n2-c2cccc(C(F)(F)F)c2)cc1OC`, the entry is “inactive”; as for `Cn1c(SCC(=O)Nc2cccc(NC(=O)c3cccs3)c2)nnc1-c1ccncc1`, 12.6 µM (active); as for `Cc1nc2ccccc2c(C(=O)O)c1-c1ccccn1`, “inactive”. As for `Cc1cccc(N(Cc2ccccc2)C(=O)c2cc(S(=O)(=O)N3CCOCC3)ccc2F)c1`, the Potency entry is “inactive”. In the case of `Cc1ccc2c(c1)N(C(=O)CCC(=O)NCc1ccccc1F)CC(C)O2` (configuration not stated) it was “inactive”. Consider `CCOC(=O)c1ccc(N2C(=O)c3[nH]nc(-c4ccccc4)c3C2c2ccc(C(C)C)cc2)cc1` (configuration not stated), for which the Potency result is “inactive”.

Turning to `COC1=CC(=O)OC(c2ccc(OC)cc2)C1` (configuration not stated), the Potency entry is “inactive”. For `O=C(c1ccc(N2CCOCC2)c([N+](=O)[O-])c1)N1CCN(c2ccccc2F)CC1`, the Potency result is “inactive”. Take `CCOC(=O)N1CCN(C(=O)c2ccc(CN(c3ccc(C)c(C)c3)S(C)(=O)=O)cc2)CC1`: the Potency result was “inactive”. Take `COC(=O)c1ccc(COc2ccc(/C=N/NC(=O)C(=O)Nc3ccc(OC)cc3)cc2OC)o1`: the Potency entry is “inactive”.

As to `c1c2c(cc3sc(N4CCCCC4)nc13)OCCO2`, the Potency was 0.562 µM (active). Regarding `O=C(Nc1c2c(nc3ccccc13)CCCC2)c1ccccc1Br`, the Potency result was “inactive”. In the case of `COc1ccccc1CNC(=O)CSc1nc(=O)n(Cc2ccncc2)c2c1CCC2` it was “inactive”; in that of `C=CCOc1cccc(CNCc2cccnc2)c1`, “inactive”. With `COc1cccc(NC(=O)C/C(C)=N/NC(=O)C2CCCCC2)c1`, the Potency result is “inactive”.

With `CCOc1cc(N2CCOCC2)c(OCC)cc1NC(=O)COc1cccc2cccnc12`, the Potency was 4.47 µM (active).

On to `Cc1ccsc1C(=O)NNC(=O)COc1ccc(Br)cc1`, for which the Potency result was “inactive”. Take `Cc1ccccc1CN1CCNC(=O)C1CC(=O)NCCC1=CCCCC1` (configuration not stated): the Potency entry was “inactive”.

Consider `CC(=O)CSc1nc(CCc2ccccc2)c(C#N)c(=O)[nH]1`, for which the Potency result was “inactive”.

In the case of `CCOc1cc(C=NNC(=O)CCCC(=O)NN=Cc2ccc(O)c(OCC)c2)ccc1O`, the Potency entry is “inactive”. As for `Cc1cccc(C(CC(=O)NCC2(c3ccccc3)CCCC2)c2ccccc2)c1O` (configuration not stated), the figure is 10 µM (active). `O=C(c1ccc2c(c1)N(Cc1ccc(Cl)cc1)C(=O)c1ccccc1S2(=O)=O)N1CCCCC1`: the Potency result was “inactive”. Consider `Cc1c(C(=O)N2CCOCC2)[nH]c2ccc(OCc3ccccc3)cc12`, for which the Potency entry was “inactive”. For `COc1ccc(Cn2nnc3c(=O)[nH]c(C4CCN(C(=O)c5ccccc5Cl)CC4)nc32)cc1`, the Potency entry was “inactive”. On to `Cc1ccc(NC(=O)c2cc(-c3ccc(C)o3)nc3ccccc23)nc1`, for which the Potency result was “inactive”. As to `Cn1nnnc1SCC(=O)Nc1sccc1C(N)=O`, the Potency result was “inactive”. With `NNC(=O)c1ccc(Cl)cc1Cl`, the Potency entry is “inactive”. On to `CCCC(=O)Nc1ccccc1N1CCN(C(=O)c2ccccc2)CC1`, for which the Potency result was “inactive”. Regarding `COC1=NC2=NCCN2C(OC)=N1`, the Potency result was “inactive”.

Take `O=C(CSC(=S)N1CCOCC1)c1cc(Br)cc(Br)c1O`: the Potency entry was “inactive”. In the case of `CC(=O)C1=C(C)NC(=O)NC1c1ccc2c(c1)OCO2` (configuration not stated), the Potency entry is “inactive”.

For the compound `O=C(Nc1cccc(Cl)c1Cl)c1ccccc1NC(=O)C1CC=CCC1C(=O)O` (configuration not stated), the Potency entry is “inactive”.
